Assay in all cases: DAPPL (digital affinity profiling via proximity ligation, sequencing); 10 mM Tris-HCl pH 7.5, 50 mM NaCl, 1 mM DTT, 4% glycerol, room temperature, 30 min; GST-TFs on glutathione beads, 16-mer random dsDNA library, 0.1% formaldehyde crosslink after washing; high values mean tight binding
One test deals with T1, FEV (Homo sapiens, UniProt Q99581 1-238).
T1 sequence: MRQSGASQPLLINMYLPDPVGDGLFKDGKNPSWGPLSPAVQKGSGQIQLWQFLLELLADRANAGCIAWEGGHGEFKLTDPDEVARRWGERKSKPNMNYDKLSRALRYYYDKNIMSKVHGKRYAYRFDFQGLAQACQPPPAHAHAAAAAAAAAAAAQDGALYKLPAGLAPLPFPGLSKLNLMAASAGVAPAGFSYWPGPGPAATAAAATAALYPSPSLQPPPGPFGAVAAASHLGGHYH
The conditions noted are these: protein: recombinant; tags: N-terminal GST; dsDNA, one strand shown. In short, it runs like this:
(§1)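 Each value of binding signal is a hexamer's read frequency for a factor divided by the same hexamer's frequency in the tag-only sample. Barcoded, bead-captured GST fusions of human transcription factors made in yeast were pooled with that sample and incubated with 200 nmole of a random double-stranded 16-mer DNA library in Tris/NaCl/DTT/glycerol buffer at room temperature for 30 min. Washing, 0.1% formaldehyde crosslinking, proximity ligation, PCR and Illumina NextSeq500 sequencing followed.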

The target of the next test is ETV5 (Homo sapiens, UniProt P41161 1-510). Conditions: protein: recombinant; tags: N-terminal GST; dsDNA, one strand shown. In outline:
as §1

The next test has as its target HSF1 (Homo sapiens, UniProt Q00613 1-529). Conditions: protein: recombinant; tags: N-terminal GST; chain copies: 3; dsDNA, one strand shown. In short, it runs like this: as §1
For the next test, the target named is T2, SPIC (Homo sapiens, UniProt Q8N5J4 1-248).
T2 sequence: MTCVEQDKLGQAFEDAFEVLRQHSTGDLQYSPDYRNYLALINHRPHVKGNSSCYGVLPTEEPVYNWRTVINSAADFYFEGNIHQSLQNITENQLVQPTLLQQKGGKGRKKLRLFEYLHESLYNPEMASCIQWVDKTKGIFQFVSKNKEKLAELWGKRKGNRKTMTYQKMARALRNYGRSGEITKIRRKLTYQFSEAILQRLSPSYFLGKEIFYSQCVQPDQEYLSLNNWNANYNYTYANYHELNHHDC
The conditions noted are these: protein: recombinant; tags: N-terminal GST; dsDNA, one strand shown. In outline: as §1

The target in a further test is ELF4 (Homo sapiens, UniProt Q99607 1-663). Conditions: protein: recombinant; tags: N-terminal GST; dsDNA, one strand shown. In short, it runs like this: as §1
The target in the next test is T3, ELK4 (Homo sapiens, UniProt P28324-2 1-405).
T3 sequence: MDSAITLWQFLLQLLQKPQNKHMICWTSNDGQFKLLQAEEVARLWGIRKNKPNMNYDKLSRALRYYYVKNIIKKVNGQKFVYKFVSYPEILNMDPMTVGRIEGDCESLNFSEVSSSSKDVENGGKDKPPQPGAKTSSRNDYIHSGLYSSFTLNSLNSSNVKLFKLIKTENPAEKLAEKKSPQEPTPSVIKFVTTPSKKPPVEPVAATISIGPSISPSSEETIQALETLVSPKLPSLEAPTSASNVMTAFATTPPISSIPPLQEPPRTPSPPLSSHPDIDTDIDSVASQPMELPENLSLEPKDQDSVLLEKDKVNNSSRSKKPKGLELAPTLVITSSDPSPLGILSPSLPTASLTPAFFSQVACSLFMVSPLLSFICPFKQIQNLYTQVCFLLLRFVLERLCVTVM
The conditions noted are these: protein: recombinant; tags: N-terminal GST; dsDNA, one strand shown. In outline: as §1

A further test concerns the target T4, ETV2 (Homo sapiens, UniProt O00321 1-342).
T4 sequence: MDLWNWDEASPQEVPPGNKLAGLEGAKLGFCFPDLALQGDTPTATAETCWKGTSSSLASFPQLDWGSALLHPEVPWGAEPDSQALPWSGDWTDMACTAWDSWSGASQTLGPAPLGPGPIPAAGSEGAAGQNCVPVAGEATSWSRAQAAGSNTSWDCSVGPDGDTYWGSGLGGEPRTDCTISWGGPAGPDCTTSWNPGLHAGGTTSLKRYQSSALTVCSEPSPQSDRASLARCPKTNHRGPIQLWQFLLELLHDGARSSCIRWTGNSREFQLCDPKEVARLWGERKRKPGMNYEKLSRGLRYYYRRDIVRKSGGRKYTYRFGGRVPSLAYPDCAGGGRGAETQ
The conditions noted are these: protein: recombinant; tags: N-terminal GST; dsDNA, one strand shown. In outline: as §1

In the next test the target is T5, ELF3 (Homo sapiens, UniProt P78545 1-371).
T5 sequence: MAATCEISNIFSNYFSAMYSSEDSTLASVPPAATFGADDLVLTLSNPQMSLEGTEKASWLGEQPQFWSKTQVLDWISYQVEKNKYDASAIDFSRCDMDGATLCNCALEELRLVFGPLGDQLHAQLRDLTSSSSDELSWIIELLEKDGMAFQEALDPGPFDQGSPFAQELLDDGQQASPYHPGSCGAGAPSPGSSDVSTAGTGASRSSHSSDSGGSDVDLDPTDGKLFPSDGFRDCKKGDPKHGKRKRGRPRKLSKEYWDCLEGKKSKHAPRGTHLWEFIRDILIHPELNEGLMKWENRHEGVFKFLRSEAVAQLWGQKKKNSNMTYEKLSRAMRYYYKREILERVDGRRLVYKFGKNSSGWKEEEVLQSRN
The conditions noted are these: protein: recombinant; tags: N-terminal GST; dsDNA, one strand shown. In outline: as §1

A further test concerns the target CRX (Homo sapiens, UniProt O43186 1-299). The conditions noted are these: protein: recombinant; tags: N-terminal GST; dsDNA, one strand shown. In short, it runs like this:
as §1

A further test has as its target ETV1 (Homo sapiens, UniProt P50549 1-477). Conditions: protein: recombinant; tags: N-terminal GST; dsDNA, one strand shown. In outline: as §1
For a further test, the target named is T6, ERF (Homo sapiens, UniProt P50548 1-548).
T6 sequence: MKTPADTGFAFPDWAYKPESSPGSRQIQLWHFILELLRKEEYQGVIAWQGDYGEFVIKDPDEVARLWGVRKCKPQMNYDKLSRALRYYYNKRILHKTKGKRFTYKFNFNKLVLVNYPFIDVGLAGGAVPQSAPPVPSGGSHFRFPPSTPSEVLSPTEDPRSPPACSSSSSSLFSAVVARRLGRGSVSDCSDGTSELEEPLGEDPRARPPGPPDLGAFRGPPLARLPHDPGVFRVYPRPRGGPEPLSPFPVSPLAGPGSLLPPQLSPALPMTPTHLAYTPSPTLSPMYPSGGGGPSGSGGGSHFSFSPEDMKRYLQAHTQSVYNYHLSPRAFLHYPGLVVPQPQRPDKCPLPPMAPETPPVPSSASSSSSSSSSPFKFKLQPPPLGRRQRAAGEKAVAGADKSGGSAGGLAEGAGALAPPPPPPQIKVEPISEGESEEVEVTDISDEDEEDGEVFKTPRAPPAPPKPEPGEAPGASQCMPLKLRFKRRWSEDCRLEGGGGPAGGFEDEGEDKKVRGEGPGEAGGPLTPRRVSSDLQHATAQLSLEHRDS
The conditions noted are these: protein: recombinant; tags: N-terminal GST; dsDNA, one strand shown. In short, it runs like this: as §1

The next test has as its target T7, ETV3L (Homo sapiens, UniProt Q6ZN32 1-361).
T7 sequence: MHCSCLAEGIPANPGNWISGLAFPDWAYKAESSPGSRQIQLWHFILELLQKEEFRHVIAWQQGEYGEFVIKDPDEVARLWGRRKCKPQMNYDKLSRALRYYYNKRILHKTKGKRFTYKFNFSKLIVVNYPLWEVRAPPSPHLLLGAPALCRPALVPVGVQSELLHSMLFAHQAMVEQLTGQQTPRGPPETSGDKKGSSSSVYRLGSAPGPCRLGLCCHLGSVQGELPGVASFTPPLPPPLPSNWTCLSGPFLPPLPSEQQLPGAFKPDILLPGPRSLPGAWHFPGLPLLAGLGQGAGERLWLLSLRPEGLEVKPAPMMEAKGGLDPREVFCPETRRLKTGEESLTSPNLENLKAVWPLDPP
The conditions noted are these: protein: recombinant; tags: N-terminal GST; dsDNA, one strand shown. In short, it runs like this:
as §1

In the next test the target is T8, ETS2 (Homo sapiens, UniProt P15036 1-469).
T8 sequence: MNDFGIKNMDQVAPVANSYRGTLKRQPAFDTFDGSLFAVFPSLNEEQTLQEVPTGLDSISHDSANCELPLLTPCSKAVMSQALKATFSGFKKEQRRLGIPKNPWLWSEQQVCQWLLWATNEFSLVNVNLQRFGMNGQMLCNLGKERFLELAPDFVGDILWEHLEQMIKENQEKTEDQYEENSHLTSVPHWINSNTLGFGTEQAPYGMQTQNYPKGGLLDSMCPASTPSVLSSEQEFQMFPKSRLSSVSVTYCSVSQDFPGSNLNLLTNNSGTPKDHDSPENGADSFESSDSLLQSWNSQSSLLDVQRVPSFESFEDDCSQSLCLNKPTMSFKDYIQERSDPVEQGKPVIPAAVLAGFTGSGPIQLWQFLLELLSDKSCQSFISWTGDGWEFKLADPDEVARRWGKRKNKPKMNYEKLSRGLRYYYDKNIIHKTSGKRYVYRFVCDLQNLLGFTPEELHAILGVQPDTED
The conditions noted are these: protein: recombinant; tags: N-terminal GST; dsDNA, one strand shown. In short, it runs like this:
as §1

The next test concerns the target T9, SPDEF (Homo sapiens, UniProt O95238 1-335).
T9 sequence: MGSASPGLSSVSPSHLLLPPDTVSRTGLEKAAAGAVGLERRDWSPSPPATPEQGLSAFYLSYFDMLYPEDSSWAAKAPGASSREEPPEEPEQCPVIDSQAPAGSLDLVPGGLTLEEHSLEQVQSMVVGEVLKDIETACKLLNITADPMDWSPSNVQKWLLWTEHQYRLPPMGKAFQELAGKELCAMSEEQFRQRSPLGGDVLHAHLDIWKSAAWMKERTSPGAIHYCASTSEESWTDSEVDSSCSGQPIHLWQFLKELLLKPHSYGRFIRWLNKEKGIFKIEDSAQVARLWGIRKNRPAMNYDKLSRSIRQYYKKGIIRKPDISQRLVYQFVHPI
Conditions: protein: recombinant; tags: N-terminal GST; dsDNA, one strand shown. In short, it runs like this: as §1

The target in the next test is T10, ETV7 (Homo sapiens, UniProt Q9Y603 1-341).
T10 sequence: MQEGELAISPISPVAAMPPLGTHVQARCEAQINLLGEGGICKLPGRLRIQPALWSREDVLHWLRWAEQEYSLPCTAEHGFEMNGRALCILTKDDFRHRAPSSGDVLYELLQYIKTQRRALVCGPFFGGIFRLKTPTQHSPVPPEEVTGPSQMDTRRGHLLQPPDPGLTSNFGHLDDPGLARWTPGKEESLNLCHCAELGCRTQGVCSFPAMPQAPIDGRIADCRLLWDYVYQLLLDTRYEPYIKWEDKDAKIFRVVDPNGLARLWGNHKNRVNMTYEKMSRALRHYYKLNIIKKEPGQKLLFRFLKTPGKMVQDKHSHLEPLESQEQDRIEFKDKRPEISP
Conditions: protein: recombinant; tags: N-terminal GST; dsDNA, one strand shown. In outline:
as §1

A further test concerns the target T11, ELF5 (Homo sapiens, UniProt Q9UKW6-2 1-255).
T11 sequence: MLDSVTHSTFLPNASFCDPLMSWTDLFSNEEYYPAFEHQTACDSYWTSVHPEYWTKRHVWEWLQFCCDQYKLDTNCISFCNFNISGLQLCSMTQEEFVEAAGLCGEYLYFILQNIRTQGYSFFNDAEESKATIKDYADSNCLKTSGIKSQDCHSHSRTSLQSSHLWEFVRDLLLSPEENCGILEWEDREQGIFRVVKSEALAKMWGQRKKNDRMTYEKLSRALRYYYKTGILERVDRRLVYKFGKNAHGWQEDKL
The conditions noted are these: protein: recombinant; tags: N-terminal GST; dsDNA, one strand shown. In short, it runs like this:
as §1

The target in the next test is T12, ETV3 (Homo sapiens, UniProt P41162-2 1-143).
T12 sequence: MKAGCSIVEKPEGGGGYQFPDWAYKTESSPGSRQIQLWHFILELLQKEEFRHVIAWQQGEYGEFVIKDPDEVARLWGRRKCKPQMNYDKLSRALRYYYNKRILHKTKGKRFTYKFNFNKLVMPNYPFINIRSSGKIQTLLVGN
The conditions noted are these: protein: recombinant; tags: N-terminal GST; dsDNA, one strand shown. In short, it runs like this: as §1

The next test addresses ETV6 (Homo sapiens, UniProt P41212 1-452). The conditions noted are these: protein: recombinant; tags: N-terminal GST; dsDNA, one strand shown. In outline: as §1

Chain of ETV5 (P41161 whole entry): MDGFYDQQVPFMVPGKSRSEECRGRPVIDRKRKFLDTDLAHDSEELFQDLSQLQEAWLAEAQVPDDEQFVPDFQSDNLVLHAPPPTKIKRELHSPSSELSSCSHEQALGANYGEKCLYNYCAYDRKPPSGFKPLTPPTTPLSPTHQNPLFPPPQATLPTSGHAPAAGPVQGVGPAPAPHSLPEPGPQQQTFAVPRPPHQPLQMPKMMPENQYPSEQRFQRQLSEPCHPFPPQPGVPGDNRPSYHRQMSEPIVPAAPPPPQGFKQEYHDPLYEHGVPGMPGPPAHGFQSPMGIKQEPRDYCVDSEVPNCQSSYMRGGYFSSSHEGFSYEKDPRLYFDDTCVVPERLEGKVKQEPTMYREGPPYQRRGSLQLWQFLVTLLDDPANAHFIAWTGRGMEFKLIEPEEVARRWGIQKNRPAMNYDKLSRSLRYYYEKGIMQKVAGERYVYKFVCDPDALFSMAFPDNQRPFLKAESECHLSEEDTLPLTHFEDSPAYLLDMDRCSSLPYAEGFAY
Chain of HSF1 (Q00613 whole entry): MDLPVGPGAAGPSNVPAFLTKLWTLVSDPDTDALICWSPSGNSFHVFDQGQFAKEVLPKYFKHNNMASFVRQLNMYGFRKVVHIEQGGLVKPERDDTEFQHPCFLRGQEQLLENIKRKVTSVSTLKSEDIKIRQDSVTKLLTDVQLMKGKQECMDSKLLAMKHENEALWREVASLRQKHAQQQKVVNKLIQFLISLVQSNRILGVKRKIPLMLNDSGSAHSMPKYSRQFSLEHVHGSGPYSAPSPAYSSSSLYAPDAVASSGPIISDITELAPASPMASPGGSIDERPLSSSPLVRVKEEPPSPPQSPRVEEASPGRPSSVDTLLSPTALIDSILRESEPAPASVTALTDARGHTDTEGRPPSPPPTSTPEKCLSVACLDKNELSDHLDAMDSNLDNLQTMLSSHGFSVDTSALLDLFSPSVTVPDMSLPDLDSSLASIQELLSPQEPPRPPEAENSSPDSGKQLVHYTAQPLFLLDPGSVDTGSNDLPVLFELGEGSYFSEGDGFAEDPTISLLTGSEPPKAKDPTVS
Chain of CRX (O43186 whole entry): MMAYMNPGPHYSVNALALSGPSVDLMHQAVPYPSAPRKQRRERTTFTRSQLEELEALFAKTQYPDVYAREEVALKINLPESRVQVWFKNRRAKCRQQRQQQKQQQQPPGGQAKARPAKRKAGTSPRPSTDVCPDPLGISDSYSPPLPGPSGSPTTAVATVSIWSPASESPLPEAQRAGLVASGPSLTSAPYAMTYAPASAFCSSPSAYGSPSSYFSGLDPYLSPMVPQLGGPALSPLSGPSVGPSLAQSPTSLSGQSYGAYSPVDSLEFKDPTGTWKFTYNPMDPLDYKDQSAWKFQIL
Chain of ETV6 (P41212 whole entry): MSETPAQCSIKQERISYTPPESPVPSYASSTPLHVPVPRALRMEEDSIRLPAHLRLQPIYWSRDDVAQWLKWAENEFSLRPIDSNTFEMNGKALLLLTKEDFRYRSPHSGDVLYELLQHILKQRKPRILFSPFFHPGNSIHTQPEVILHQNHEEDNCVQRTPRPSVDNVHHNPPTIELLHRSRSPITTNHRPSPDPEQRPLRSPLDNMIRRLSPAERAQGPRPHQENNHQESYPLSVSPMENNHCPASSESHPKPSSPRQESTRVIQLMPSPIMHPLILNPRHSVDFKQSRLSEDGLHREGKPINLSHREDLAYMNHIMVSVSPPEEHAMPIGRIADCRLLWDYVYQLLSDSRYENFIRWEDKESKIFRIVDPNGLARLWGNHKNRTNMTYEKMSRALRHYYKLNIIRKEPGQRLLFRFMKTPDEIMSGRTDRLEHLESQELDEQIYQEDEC
Chain of ELF4 (Q99607 whole entry): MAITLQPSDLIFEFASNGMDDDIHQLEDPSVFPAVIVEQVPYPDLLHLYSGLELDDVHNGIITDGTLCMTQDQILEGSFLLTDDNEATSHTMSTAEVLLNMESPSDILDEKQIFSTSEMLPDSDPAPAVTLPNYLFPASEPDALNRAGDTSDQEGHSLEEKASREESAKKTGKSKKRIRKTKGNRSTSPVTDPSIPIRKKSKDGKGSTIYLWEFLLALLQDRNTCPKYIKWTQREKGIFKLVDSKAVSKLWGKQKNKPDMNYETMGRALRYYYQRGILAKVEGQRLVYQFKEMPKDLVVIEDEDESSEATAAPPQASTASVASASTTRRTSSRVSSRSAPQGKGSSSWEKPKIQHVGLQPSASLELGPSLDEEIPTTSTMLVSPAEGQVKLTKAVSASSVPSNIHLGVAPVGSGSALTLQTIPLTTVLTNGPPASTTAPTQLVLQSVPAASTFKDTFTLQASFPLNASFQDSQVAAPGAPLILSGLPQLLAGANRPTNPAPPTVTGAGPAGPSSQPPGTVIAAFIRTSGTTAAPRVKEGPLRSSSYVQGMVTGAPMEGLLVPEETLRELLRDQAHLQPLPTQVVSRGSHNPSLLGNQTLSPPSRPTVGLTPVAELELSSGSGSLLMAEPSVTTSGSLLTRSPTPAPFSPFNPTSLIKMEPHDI
Chain of ETV1 (P50549 whole entry): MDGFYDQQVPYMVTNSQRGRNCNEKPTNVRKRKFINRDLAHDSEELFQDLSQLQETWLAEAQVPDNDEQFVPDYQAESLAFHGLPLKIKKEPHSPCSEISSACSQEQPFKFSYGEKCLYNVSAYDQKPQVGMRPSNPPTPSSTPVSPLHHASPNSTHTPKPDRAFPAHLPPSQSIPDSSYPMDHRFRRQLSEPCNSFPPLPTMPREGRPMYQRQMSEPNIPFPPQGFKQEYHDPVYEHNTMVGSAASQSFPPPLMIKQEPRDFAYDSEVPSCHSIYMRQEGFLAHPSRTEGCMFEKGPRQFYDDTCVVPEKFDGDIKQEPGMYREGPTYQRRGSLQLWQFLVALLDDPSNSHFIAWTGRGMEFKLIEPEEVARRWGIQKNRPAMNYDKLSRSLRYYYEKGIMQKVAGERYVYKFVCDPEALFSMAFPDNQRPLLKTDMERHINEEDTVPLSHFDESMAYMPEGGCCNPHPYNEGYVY

In the case of AACCTT, the binding signal is 1.24 fold enrichment (6-mer frequency, TF over GST control) with FEV; 1.3 fold enrichment (6-mer frequency, TF over GST control) with ETV5; 1.66 fold enrichment (6-mer frequency, TF over GST control) with HSF1; 1.17 fold enrichment (6-mer frequency, TF over GST control) with SPIC; 1.27 fold enrichment (6-mer frequency, TF over GST control) in the test with ELF4; 1.36 fold enrichment (6-mer frequency, TF over GST control) in the test with ELK4. The binding signal with ETV2 was 1.13 fold enrichment (6-mer frequency, TF over GST control); in the test with ELF3, 1.23 fold enrichment (6-mer frequency, TF over GST control); with CRX, 1.39 fold enrichment (6-mer frequency, TF over GST control); with ETV1 it was 1.29 fold enrichment (6-mer frequency, TF over GST control); in the test with ERF, 1.39 fold enrichment (6-mer frequency, TF over GST control); with ETV3L it was 1.27 fold enrichment (6-mer frequency, TF over GST control). For the same sequence, the binding signal is 1.38 fold enrichment (6-mer frequency, TF over GST control) with ETS2; 1.29 fold enrichment (6-mer frequency, TF over GST control) in the test with SPDEF; 1.29 fold enrichment (6-mer frequency, TF over GST control) in the test with ETV7; 1.33 fold enrichment (6-mer frequency, TF over GST control) in the test with ELF5; 1.28 fold enrichment (6-mer frequency, TF over GST control) with ETV3; 1.27 fold enrichment (6-mer frequency, TF over GST control) in the test with ETV6.

The values above are taken from publication PMC7862700, “An all-to-all approach to the identification of sequence-specific readers for epigenetic DNA modifications on cytosine”.
